ChEMBL document CHEMBL3988442, “University of Dundee, Small-Polar-MMV Screening Library” (2021)
About 950 (1.4%) of roughly 69,000 compounds showed an effect of 50% or more. What follows is part of a selection rich in strong results, with near analogues and random picks from the rest.

These compounds were tested on Mycobacterium tuberculosis (assay: Cornell M. t heat shock assay; note: in the data most compounds retested in dose-response had high values).
Type: functional, organism-based
Design: dose or concentration left out as unconfirmed

Row | Structure (SMILES) | Percent Effect
1 | Cc1csc2c(N3CCNC(C(=O)Nc4ccc(F)cc4)C3)ncnc12 (stereo unspecified) | 27.39%
2 | COc1cccc(OC)c1CN1CC(=O)N(c2ccc(C)cc2)CC1C (stereo unspecified) | 53.82%
3 | COc1ccccc1OCCNCc1c(C)nn(C)c1N(C)C.Cl | 31.69%
4 | COCCOc1ccc(NC(=O)C2CC(=O)N(C)C2)cn1 (stereo unspecified) | 4.167%
5 | COCC(=O)N1CCn2c(COc3cccnc3)cnc2C1C.O=C(O)C(F)(F)F (stereo unspecified) | 5.093%
6 | O=C(NCc1ccccn1)[C@@]12CCO[C@@H]1CCN(c1ncccn1)C2 | 92.45%
7 | Cc1nnc([C@@]23CCO[C@@H]2CCN(S(=O)(=O)c2ccccc2)C3)o1 | 53.88%
8 | CCCn1cc(-c2cc(-c3ccoc3)c(C#N)c(N)n2)c(C)n1 | 75.39%
9 | CCOC(=O)CSc1nnc([C@@H](N)C(C)CC)o1.Cl (stereo partly specified) | -17.57%
10 | CCn1cncc1CN1CCN(CC2(c3ccc(C)cc3)CC2)CC1.Cl | -24.04%
11 | CC(CCSc1ccccc1)N1CCCN(C(N)=O)CC1 (stereo unspecified) | 30.42%
12 | O=C(O)C(F)(F)F.O=C(c1ccco1)N1CCCC12CCN(c1ncccn1)CC2 | -4.902%
13 | O=C(O)C(F)(F)F.O=C1CC[C@H]2[C@H](CCN2c2ncc(F)cn2)N1c1ccccc1 | 11.33%
14 | Cc1cnn(CC2CCCN2CCc2nc3ccccc3c(=O)[nH]2)c1 (stereo unspecified) | 98.35%
15 | CN(C)C(=O)COC[C@]12COC[C@H]1CN(C1CCCC1)C2.O=C(O)C(F)(F)F | 33.3%
16 | COCC(=O)N1CCCn2c(CN3CCOCC3)nnc2C1.O=C(O)C(F)(F)F | -20.35%
17 | O=C(O)C1(Oc2ccc(Cl)cc2)CCN(C2CCOCC2)CC1 | 51.75%
18 | Cc1ccc(CNC(=O)NCc2nccn2C)c(OC(C)(C)C)c1 | 2.123%
19 | CCN(CC)C(=O)c1nnsc1-c1ccc(Cl)cc1 | -12.37%
20 | CN1CCCc2cc(-c3cncn3CCNC3CCS(=O)(=O)C3)ccc21.Cl (stereo unspecified) | -0.7285%
21 | Cl.N#Cc1ccc(NC(=O)C2CSCN2)cc1 (stereo unspecified) | 75.04%
22 | CN(C)CC1CSCCCN1C(=O)c1ccsc1 (stereo unspecified) | -29.65%
23 | O=C(NCCCNc1ccc(C(F)(F)F)cn1)c1ccccc1 | 26.28%

Row | Structure (SMILES) | Percent Effect
24 | Cc1c(NC(=O)c2ccc(Br)cc2)c(C(=O)N(C)C)nn1C | 5.328%
25 | CC(C)C(=O)N1CCC(C)(c2cc(O)[nH]n2)CC1 | 1.922%
26 | O=C(NC1CCCC1)c1nc2c(o1)CN(C(=O)CO)C2 | 10.14%
27 | Cn1cc(CNC2CC3(CCN(S(C)(=O)=O)CC3)c3ccccc32)cn1.O=C(O)C(F)(F)F (stereo unspecified) | 36.25%
28 | COc1cc(CNCC(O)c2ccc(C)cc2)cc2c1OCO2.Cl (stereo unspecified) | -8.52%
29 | CC(OCC1CC1)C(=O)Nc1nccn1Cc1ccccc1 (stereo unspecified) | 81.58%
30 | CC(C)=CCS(=O)(=O)Cc1nc(C(C)C)no1 | 58.075%
31 | OC1(CN2CCCCC2)CCN(Cc2c[nH]c(CC3CCCC3)n2)C1 (stereo unspecified) | 56.92%
32 | CCN1CCc2c(sc3c2C(=O)NC(/C=C/c2ccco2)N3)C1 (stereo unspecified) | -25.76%
33 | Cc1ccc(-c2nc(CN3CCOC(Cn4cccn4)C3)cs2)o1 (stereo unspecified) | 19.35%
34 | O=C(NCCC1=CCCCC1)c1cc(-c2ccc(O)cc2)n[nH]1 | 57.62%
35 | O=C(c1cc(COc2ccc3c(c2)OCO3)[nH]n1)N1CCCC1 | 27.84%
36 | CC(NCCn1c(=O)oc2ccccc21)c1ccccn1 (stereo unspecified) | 5.47%
37 | CCn1cc(CNc2ccc(Br)c(OC)c2)cn1 | -14.65%
38 | O=C(NCc1ccccn1)[C@@H]1COC[C@H]2CN(C3CCC3)C[C@H]21.O=C(O)C(F)(F)F.O=C(O)C(F)(F)F | 3.202%
39 | Cc1ccc(N2CCO[C@H]3CN(Cc4ccoc4)C[C@H]32)nn1.O=C(O)C(F)(F)F.O=C(O)C(F)(F)F | -23.95%
40 | O=C(CN1CCCS1(=O)=O)Nc1ccc(OC(F)F)cc1 | -14.39%
41 | O=C(c1ccc(-c2cccc3c2CCNC3)o1)N1CCCC1 | 54.8%
42 | O=C(CN1CCc2sccc2C1)Nc1ccnc2ccnn12 | 101.6%
43 | CNC(=O)[C@H]1C[C@@H]2CN(C(=O)Nc3ccccc3)C[C@H]1O2 | -29.03%
44 | O=C(CN1CCCC(c2ccn[nH]2)C1)Nc1nncs1 (stereo unspecified) | 98.23%
45 | O=C(CCNc1ncccn1)NCc1csc(Br)c1 | 2.477%
46 | CCS(=O)(=O)N1CCC2(CCCN(Cc3ccc(F)c(F)c3)C2=O)C1 (stereo unspecified) | -4.443%

Row | Structure (SMILES) | Percent Effect
47 | Cc1ccc(N2CC[C@@H]3[C@@H]2CCN3C(=O)Cc2ccsc2)nn1.O=C(O)C(F)(F)F | 8.036%
48 | COCCNc1ncc(-c2cccc(F)c2)c(-c2nccn2C)n1 | -4.341%
49 | c1cnnc(N2CCCC2CNCc2nc(C3CC3)no2)c1 (stereo unspecified) | 52.74%
50 | Cc1ccc(CC(=O)N2CC[C@@H]3CN(CCN(C)C)CCO[C@@H]3C2)cc1.O=C(O)C(F)(F)F.O=C(O)C(F)(F)F | -3.479%
51 | O=C(O)C(F)(F)F.c1ccc(CN2CCc3ncnc(C4CC4)c3CC2)cc1 | -16.81%
52 | COc1ccc(CN2C[C@@H]3OCCN(CCN(C)C)[C@@H]3C2)cc1.O=C(O)C(F)(F)F.O=C(O)C(F)(F)F.O=C(O)C(F)(F)F | -21.44%
53 | COCCN1CCC2(COCCN(Cc3ccc4c(c3)OCO4)C2)C1.O=C(O)C(F)(F)F.O=C(O)C(F)(F)F (stereo unspecified) | -9.9%
54 | NCCc1nc(N(Cc2cncs2)C2CC2)c2ccccc2n1 | -30.71%
55 | Cc1oncc1C(=O)NCc1cc(=O)n2c(n1)CN(CC1CC1)CCC2.O=C(O)C(F)(F)F | -32.57%
56 | O=C(O)C(F)(F)F.O=C1CC[C@]2(CC[C@@H](NC(=O)NCc3cccnc3)CC2)N1 | 2.106%
57 | O=C(c1cccs1)N1CC[C@H]2C[C@@H](c3nnc(C4CC4)o3)O[C@@H]2C1 | 56.75%
58 | O=C(O)C(F)(F)F.c1csc(CN2Cc3nccn3CC(Cn3cncn3)C2)c1 (stereo unspecified) | -12.15%
59 | CSc1ccccc1C(=O)N1C[C@H]2CC[C@@H]1CN(C(=O)C1CCC1)C2 | 6.914%
60 | Cc1cnn(CC2CN(Cc3nc(-c4ccoc4)no3)CCO2)c1 (stereo unspecified) | 8.998%
61 | Cl.NCCc1cc(N2CCOCC2)nc(NC2CC2)n1 | -1.001%
62 | Cc1nc(CN(C)C2CCN(Cc3cccc4cccnc34)C2)no1 (stereo unspecified) | 19.87%
63 | CC(N(C)Cc1nc2c(cnn2C)c(=O)[nH]1)C(C)(C)C (stereo unspecified) | 4.654%
64 | COc1cc(CNCC(O)c2cccc(F)c2)cc2c1OCO2.Cl (stereo unspecified) | -9.248%
65 | Cc1ccc(-c2cn[nH]c2C2CCCN(c3ccnc(C)n3)C2)cc1 (stereo unspecified) | 19.62%
66 | COc1ccc(CN2CCC3(CC2)CC(CC(=O)NC(C)C)CO3)cc1.O=C(O)C(F)(F)F (stereo unspecified) | 0.5964%
67 | COCCN1CCc2c(cnc(-c3ccoc3)c2C(=O)O)C1.O=C(O)C(F)(F)F | -43.35%
68 | CC(C)C(NC(=O)Nc1ccc(F)cc1)C(=O)N(C)C (stereo unspecified) | 54.32%
69 | CCc1ccc(CN(C/C=C/c2ccccc2)CCOC)nc1 | 98.48%

Row | Structure (SMILES) | Percent Effect
70 | Cc1nc(COC[C@@H]2CC[C@H]3[C@H](CCN3c3ncccn3)O2)cs1.O=C(O)C(F)(F)F | 3.819%
71 | CCOCCCn1c(NC(=O)c2ccc(C)nc2)nc2ccccc21 | 25.39%
72 | Cc1csc(CCNCc2cnc3c(c2)c(C)nn3C)n1.Cl | 6.139%
73 | Cl.Clc1ccccc1CN1CCc2nc(C3CCCCN3)ncc2C1 (stereo unspecified) | 12.35%
74 | COc1ccc(NC(=O)N(CCO)Cc2ccsc2)c(OC)c1 | -10.14%
75 | CS(=O)(=O)NC[C@@H]1OC[C@H]2CN(Cc3ccccc3)CC[C@H]21.O=C(O)C(F)(F)F | 25.84%
76 | COc1ccccc1CN1CCc2c(nc(-c3ccccn3)[nH]c2=O)C1 | 93.29%
77 | O=C(Cn1cccnc1=O)NC(Cc1cccs1)c1ccccn1 (stereo unspecified) | -7.839%
78 | Cc1cccnc1NC(=O)C1(n2cnnn2)CCCCC1 | 10.66%
79 | CS(=O)(=O)N1CCC2(CC1)CC(NCc1ccco1)c1ccccc12.O=C(O)C(F)(F)F (stereo unspecified) | 55%
80 | CCn1nc(C)c2nc(C(C)C)nc(NCCc3ccc(O)cc3)c21 | -11.29%
81 | COC[C@]12COC[C@H]1CN(Cc1cc(OC)cc(OC)c1)C2.O=C(O)C(F)(F)F | 3.349%
82 | Cc1cnccc1CN1CC[C@@](C)(O)[C@H](Oc2cccc(F)c2)C1 | -11.46%
83 | CC(C)CC(NC(=O)c1ccco1)c1nc2cccnc2n1C (stereo unspecified) | -10.38%
84 | CCc1noc(CS(=O)(=O)Cc2ccccc2C)n1 | 31.56%
85 | CN(C)S(=O)(=O)NCc1cccnc1Oc1ccc(F)cc1F | -13.26%
86 | COCCN1CCC(c2nc3ccc(-c4ccccc4)cn3n2)CC1.O=C(O)C(F)(F)F | -23.12%
87 | COc1ccc(-c2noc(CNC(C)Cn3cccn3)n2)c(OC)c1 (stereo unspecified) | -27.41%
88 | Clc1ccc(OCCNCCn2cccn2)cc1 | -6.93%
89 | CC(=O)N1CCC(=O)N(C2CCCC2)Cc2ccccc21 | 18.8%
90 | CN1CCN(c2nc(-c3cnn(C)c3)cs2)CC1 | -2.615%
91 | CCCC(=O)NCCc1cc(NC)nc(-c2ccccn2)n1 | 12.39%
